The values that follow come from PubChem BioAssay (NCATS).

Test [1] can be described thus: Quantitative High-Throughput drug screen in 47 multiple myeloma cell lines against the NCATS MIPE library collection: KMS20_JCRB cell viability assay (AID 1918973). Note: nearly all actives have a fitted effect of over 45% in size. Note: potency is the fitted concentration of half-maximal effect. An outline of the steps:
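Primary qHTS used for cherry-picking: cells at 500/well, library compounds for 48 h (37C, 5% CO2), luminescent ATP assay.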

Test [2] can be described thus: Quantitative High-Throughput drug screen in 47 multiple myeloma cell lines against the NCATS MIPE library collection: MMM1_PLB cell viability assay (AID 1918976). Note: nearly all actives have a fitted effect of over 35% in size. Note: potency is the fitted concentration of half-maximal effect. An outline of the steps: (§1)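 Myeloma cells (500/well) treated with MIPE 4.0 compounds for 48 h at 37 °C, 5% CO2. Viability read as ATP via CellTiter-Glo luminescence after 5 min at RT; DMSO-only wells = 100%, media-only = 0% viability.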

The nature of test [3]: Quantitative High-Throughput drug screen in 47 multiple myeloma cell lines against the NCATS MIPE library collection: NCIH929_DSMZ cell viability assay (AID 1918978). Note: nearly all actives have a fitted effect of over 35% in size. Note: potency is the fitted concentration of half-maximal effect. An outline of the steps: as §1
Test [4] can be described thus: Quantitative High-Throughput drug screen in 47 multiple myeloma cell lines against the NCATS MIPE library collection: KMS34_JCRB cell viability assay (AID 1918985). Note: nearly all actives have a fitted effect of over 40% in size. Note: potency is the fitted concentration of half-maximal effect. An outline of the steps:
as §1

Test [5] is described as follows: Quantitative High-Throughput drug screen in 47 multiple myeloma cell lines against the NCATS MIPE library collection: OPM1_PLB cell viability assay (AID 1918989). Note: nearly all actives have a fitted effect of over 40% in size. Note: potency is the fitted concentration of half-maximal effect. An outline of the steps:
as §1

Test [6] can be described thus: Quantitative High-Throughput drug screen in 47 multiple myeloma cell lines against the NCATS MIPE library collection: XG6_PLB cell viability assay (AID 1919865). Note: nearly all actives have a fitted effect of over 40% in size. Note: potency is the fitted concentration of half-maximal effect. A digest of the protocol:
as §1

The nature of test [7]: Quantitative High-Throughput drug screen in 47 multiple myeloma cell lines against the NCATS MIPE library collection: XG1_PLB cell viability assay (AID 1919866). Note: nearly all actives have a fitted effect of over 35% in size. Note: potency is the fitted concentration of half-maximal effect. An outline of the steps: as §1
Test [8] is described as follows: Quantitative High-Throughput drug screen in 47 multiple myeloma cell lines against the NCATS MIPE library collection: MOLP8_DSMZ cell viability assay (AID 1918977). Note: nearly all actives have a fitted effect of over 45% in size. Note: potency is the fitted concentration of half-maximal effect. A digest of the protocol: as §1
Test [9] is described as follows: Quantitative High-Throughput drug screen in 47 multiple myeloma cell lines against the NCATS MIPE library collection: OCIMY1_PLB cell viability assay (AID 1918979). Note: nearly all actives have a fitted effect of over 35% in size. An outline of the steps:
as §1

Test [10] is described as follows: Quantitative High-Throughput drug screen in 47 multiple myeloma cell lines against the NCATS MIPE library collection: LP1_DSMZ cell viability assay (AID 1918982). Note: nearly all actives have a fitted effect of over 35% in size. A digest of the protocol: as §1
Test [11] in a line: Quantitative High-Throughput drug screen in 47 multiple myeloma cell lines against the NCATS MIPE library collection: KMS28PE_JCRB cell viability assay (AID 1918983). Note: nearly all actives have a fitted effect of over 35% in size. Note: potency is the fitted concentration of half-maximal effect. An outline of the steps:
as §1

Test [12] can be described thus: Quantitative High-Throughput drug screen in 47 multiple myeloma cell lines against the NCATS MIPE library collection: L363_DSMZ cell viability assay (AID 1918984). Note: nearly all actives have a fitted effect of over 40% in size. Note: potency is the fitted concentration of half-maximal effect. The settings on record: L363 myeloma viability, CellTiter-Glo ATP luminescence, 48 h; viability (% of control): at 45.8 µM (top of the series). A digest of the protocol:
as §1
On the technique in general: Cellular ATP, detected with luciferase, serves as a proxy for viable cell number.

Test [13] in a line: Quantitative High-Throughput drug screen in 47 multiple myeloma cell lines against the NCATS MIPE library collection: SKMM1_PLB cell viability assay (AID 1919863). Note: nearly all actives have a fitted effect of over 35% in size. Note: potency is the fitted concentration of half-maximal effect. As to conditions: SKMM1 myeloma viability, CellTiter-Glo ATP, 48 h; viability: hits give low values. A digest of the protocol:
as §1

The nature of test [14]: Quantitative High-Throughput drug screen in 47 multiple myeloma cell lines against the NCATS MIPE library collection: U266_ATCC cell viability assay (AID 1919864). Note: nearly all actives have a fitted effect of over 35% in size. Note: potency is the fitted concentration of half-maximal effect. A digest of the protocol: as §1
Test [15] is described as follows: Quantitative High-Throughput drug screen in 47 multiple myeloma cell lines against the NCATS MIPE library collection: KMS26_JCRB cell viability assay (AID 1918975). Note: nearly all actives have a fitted effect of over 45% in size. Note: potency is the fitted concentration of half-maximal effect. A digest of the protocol: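 Luminescent ATP measurement with CellTiter-Glo gives viability, scaled between DMSO-only wells (100%) and media-only wells (0%). Cells, 500 per well, faced library compounds for 48 hours at 37C.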

Test [16] in a line: Quantitative High-Throughput drug screen in 47 multiple myeloma cell lines against the NCATS MIPE library collection: MM1R_ATCC cell viability assay (AID 1918981). Note: nearly all actives have a fitted effect of over 35% in size. Note: potency is the fitted concentration of half-maximal effect. A digest of the protocol:
as §1

Test [17] can be described thus: Quantitative High-Throughput drug screen in 47 multiple myeloma cell lines against the NCATS MIPE library collection: OCIMY7_PLB cell viability assay (AID 1918987). Note: nearly all actives have a fitted effect of over 65% in size. Note: potency is the fitted concentration of half-maximal effect. As to conditions: OCI-MY7 myeloma viability, CellTiter-Glo ATP, 48 h; viability (% of DMSO): at 45.8 µM (top of the series). An outline of the steps:
as §1

Test [18] is described as follows: Quantitative High-Throughput drug screen in 47 multiple myeloma cell lines against the NCATS MIPE library collection: OCIMY5_PLB cell viability assay (AID 1918988). Note: potency is the fitted concentration of half-maximal effect; nearly all actives have a fitted effect of over 65% in size. A digest of the protocol:
as §1

The nature of test [19]: Quantitative High-Throughput drug screen in 47 multiple myeloma cell lines against the NCATS MIPE library collection: MM1S_ATCC cell viability assay (AID 1918980). Note: potency is the fitted concentration of half-maximal effect; nearly all actives have a fitted effect of over 45% in size. A digest of the protocol: as §1

Results filed as inconclusive are left out. A number with no mark means an inactive call. Active and inactive are the calls of the source. Calls come from the whole dose curve; as a rule, active = well fitted curve in the direction sought with a large enough effect; inconclusive = small, poorly fitted or top-dose-only effect, or another doubt; inactive = no such curve, though single readings can be large; an effect the other way counts as inactive or inconclusive.

Usually viability stands for a read-out of living cells in per cent, often relative to untreated cells.

As to `Cc1ccc2c(c1)C(=O)[C@]1(O)CCN(c3ccccc3)C1=N2`, the values for the Potency in test [1] and in test [4] were 2.96 µM (active) and 1.48 µM (active), respectively. The Potency entry in test [2], in test [3], in test [5], in [6] and in test [7] was “inactive” in each case.

With `CCC=CC[C@H]1C(=O)CC[C@@H]1CC(=O)OC`, the Potency entry in [1], in test [8], in test [3], in test [9], in test [10] and in test [11] was “inactive” in each case. In addition, the Potency result in test [12], in test [4], in test [5], in [14], in [6] and in test [7] was “inactive” in each case. Further, the Potency in test [2] is 10.5 µM (active). In addition, in test [13], the viability is 144%.

With `O=C1NC(=O)C(c2cnc3ccccn23)=C1c1cn2c3c(cccc13)CN(C(=O)N1CCOCC1)CC2`, the Potency in test [1] was 3.72 µM (active); in test [15], 0.0235 µM (active); in test [16] it was 3.32 µM (active); in [12] it was 0.0093 µM (active); in [17], 0.0743 µM (active); in [18], 0.372 µM (active). Also, the Potency in test [5] is 10.5 µM (active); in [6] it was 1.87 µM (active). Further, the Potency result in [9], in [11] and in [14] was “inactive” in each case.

As to `CN1CC(=O)N2C(Cc3c([nH]c4ccccc34)[C@H]2c2ccc3c(c2)OCO3)C1=O` (stereo not given in full), the Potency entry in test [1], in test [8], in test [3], in [9], in test [16] and in test [11] was “inactive” each time. Besides, the Potency result in test [12], in [5], in test [14] and in test [7] was “inactive” each time. The viability in test [13] is 129%.

On to `COc1cc(Nc2nc3ccccc3nc2NS(=O)(=O)c2ccc(NC(=O)c3ccc(C)c(OC)c3)cc2)cc(OC)c1`, for which the Potency was 23.5 µM (active) in [1]; 11.8 µM (active) in test [15]; 14.8 µM (active) in test [3]; 20.9 µM (active) in [19]; 4.69 µM (active) in test [18]; 10.5 µM (active) in test [13]. The Potency in test [6] and in test [7] was 13.2 µM (active) throughout.

For `O=C1CN2Cc3c(ccc(Cl)c3Cl)N=C2N1`, the Potency entry in test [1], in test [9] and in test [12] was “inactive” each time. Besides, the Potency was 23.5 µM (active) in test [2]; 18.7 µM (active) in test [19]; 23.5 µM (active) in test [11]; 23.5 µM (active) in test [18]; 13.2 µM (active) in test [5].

Regarding `OC[C@H]1O[C@@H](Oc2ccc(O)cc2)[C@H](O)[C@@H](O)[C@H]1O`, the Potency entry in [1], in test [15], in test [8], in test [16], in [11] and in test [12] was “inactive” each time. For the same compound, the Potency result in test [4] and in [5] was “inactive” each time.

On to `CCN(CCO)CCCOc1ccc2c(Nc3cc(CC(=O)Nc4cccc(F)c4)[nH]n3)ncnc2c1`, for which the Potency entry in test [1], in test [8], in test [3], in test [9], in test [10] and in test [11] was “inactive” each time. The Potency entry in test [4], in test [5] and in [14] was “inactive” each time. The Potency was 1.05 µM (active) in [17], 0.264 µM (active) in [18], 16.6 µM (active) in [6] and 0.0418 µM (active) in [7]. In test [13], the viability is 116%.

With `CCOC(=O)[C@H]1O[C@H]1C(=O)N[C@@H](CC(C)C)C(=O)NCCC(C)C`, the Potency result in test [1], in test [8], in test [3], in test [9], in [16] and in [10] was “inactive” each time. In addition, the Potency result in test [7] is “inactive”. Moreover, the Potency was 29.6 µM (active) in test [18] and 6.62 µM (active) in test [6].

As to `Nc1nc(Cl)nc2c1ncn2[C@@H]1O[C@H](CO)[C@@H](O)[C@H]1F`, the Potency in test [1] is 0.0264 µM (active); in test [2], 2.09 µM (active); in test [3] it was 0.0332 µM (active); in test [11] it was 0.0418 µM (active); in test [12], 0.0526 µM (active); in test [18] it was 0.0743 µM (active). Besides, the results for the Potency in [5], in test [14] and in test [6] were 1.48 µM (active), 1.48 µM (active) and 0.0235 µM (active), respectively.

On to `COc1ccc2c(c1)c(C1=C(c3c[nH]c4ccccc34)C(=O)NC1=O)cn2CCCN(C)C`, for which the Potency in test [1] was 14.8 µM (active); in test [8] it was 14.8 µM (active); in [3], 23.5 µM (active); in test [16], 23.5 µM (active); in [12] it was 13.2 µM (active); in [4], 14.8 µM (active). Further, the Potency is 37.2 µM (active) in test [18], 23.5 µM (active) in test [5] and 26.4 µM (active) in [14]. For the same compound, the Potency entry in test [10] was “inactive”.

As for `CC1CCN(c2cc(N3CCN(C)CC3)ccc2NC(=O)c2cc(C#N)c[nH]2)CC1`, the Potency entry in [1], in [3] and in test [6] was “inactive” in each case. The Potency is 23.5 µM (active) in test [2], 20.9 µM (active) in [16], 23.5 µM (active) in [11] and 20.9 µM (active) in test [4].

Take `NC(=O)c1ncn([C@@H]2O[C@H](CO)[C@@H](O)[C@@H]2O)n1`: the Potency entry in test [1], in [15], in [3], in test [9], in test [10] and in test [11] was “inactive” throughout. Also, the Potency entry in test [17], in [5], in test [6] and in test [7] was “inactive” each time. Further, the Potency in test [19] is 8.33 µM (active).

As for `Cc1cccc2c1CC[C@H](CN1CCC(c3c(Cl)cccc3Cl)CC1)C[C@@H]2O`, the Potency in test [1] is 20.9 µM (active); in [2], 18.7 µM (active); in [18], 2.64 µM (active); in test [5], 18.7 µM (active); in test [6] it was 20.9 µM (active); in test [7], 20.9 µM (active).

In the case of `C[C@@]1(c2cc(-c3cncnc3)c(F)cc2F)CCSC(N)=N1`, the Potency in test [1] is 9.35 µM (active); in test [3], 2.96 µM (active); in [12], 1.48 µM (active). In addition, the Potency entry in test [15], in test [9], in test [16], in [4] and in test [14] was “inactive” throughout.

In the case of `CCC(=C(CC)c1ccc(O)cc1)c1ccc(O)cc1`, the Potency entry in [1] is “inactive”. Moreover, the Potency is 13.2 µM (active) in [15]; 14.8 µM (active) in [19]; 14.8 µM (active) in test [16]; 18.7 µM (active) in test [11]; 23.5 µM (active) in test [4]; 20.9 µM (active) in test [18]. Also, the Potency in test [13] is 14.8 µM (active); in test [6], 20.9 µM (active).
